UDG counter: UDG inhibition counter-screen. AID 1347430. Potency, µM (highest dose often 115 µM), without a hit: top-dose activity change, negative = inhibition, actives largely listed as inhibitors. 91,000 compounds, 0.14% hits. FRET deamination/UDG coupled assay, UDG read, 4 h; also: potency is read from the fitted curve at half-maximal effect; % is scaled to controls: 0 for no effect and ±100 for the full control effect; nearly all actives have a fitted effect of over 65% in size
AID inhibitor: activation induced cytidine deaminase inhibition; 91,000 compounds, 0.32% hits; Potency, µM (titrated, usually from 115 µM), usual class: inhibitors; Q9GZX7; AID 1347428; AID deamination FRET fluorescence, UDG-coupled, 4 h; also: potency is read from the fitted curve at half-maximal effect; % is scaled to controls: 0 for no effect and ±100 for the full control effect; nearly all actives have a fitted effect of over 25% in size
Target sequence (Q9GZX7 whole entry, looked up): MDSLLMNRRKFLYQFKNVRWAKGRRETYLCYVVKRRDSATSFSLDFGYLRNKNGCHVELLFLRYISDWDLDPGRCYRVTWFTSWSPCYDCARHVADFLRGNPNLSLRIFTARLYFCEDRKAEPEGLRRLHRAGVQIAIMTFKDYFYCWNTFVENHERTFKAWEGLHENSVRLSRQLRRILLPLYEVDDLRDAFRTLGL
GPR32 ag: agonists of human resolvin D1 receptor DRV1 (GPR32); O75388; CHO-K1 GPR32 beta-arrestin PathHunter luminescence, 90 min; zero percent set by DMSO-only wells; activation, % at 76.9 µM; 48,000 compounds, 2.5% hits; AID 1346428;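 active = activation of at least 60% and not above a set upper limit, about 1 call in 100 departs from these limits; inconclusive = activation of 40% to 60%, or above that upper limit; inactive = activation under 40%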; also: 0% is about no effect
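PathHunter enzyme-fragment complementation, CHO-K1 GPR32 stable line; 2,500 cells/well, overnight attach; cpd 90 min 37 °C 5% CO2; detection reagent 1 h RT; chemiluminescence. DMSO = EC0.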
* hit, by the source's call; i = inactive; ? = inconclusive; nt = no result shown; ! = a repeat was not active. Many of the other results were omitted from the sample, so hits are more common in it than they were. Unless noted, calls follow the shape of the dose curve; as a rule, active = well fitted curve in the direction sought with a large enough effect; inconclusive = small, poorly fitted or top-dose-only effect, or another doubt; inactive = no such curve, though single readings can be large; an effect the other way counts as inactive or inconclusive.

SMILES | UDG counter | AID inhibitor | GPR32 ag
CCOC(=O)C1=C(C)OC(N)=C(C(=O)OC(C)C)C12C(=O)Nc1ccc(Br)cc12 (stereo not drawn) | -6% | i | nt
Cc1c(C(c2ccc(F)cc2)c2c(O)c3ccccc3oc2=O)c(=O)n(-c2ccccc2)n1C (stereo not drawn) | -1% | i | 7
CCCNC(=O)NC(=O)CCl | 0% | i | nt
Cc1cccc(OCCNc2ccc([N+](=O)[O-])c3cccnc23)c1 | -9% | i | nt
Cc1nn(-c2ccccc2)c2c1C(c1cnn(C)c1C)SCC(=O)N2 (stereo not drawn) | -4% | i | nt
C[C@]12C/C(=C/O)C(=O)C[C@@H]1CC[C@@H]1[C@@H]2CC[C@@]2(C)[C@H]1CC[C@]2(C)O | nt | nt | 89*
COc1ccc(CCNCc2ccc(Br)cc2)cc1 | 7% | i | nt
O=C(c1cn(CCCOc2ccccc2Cl)c2ccccc12)C(F)(F)F | -8% | i | nt
Oc1ccc(Cl)cc1 | nt | nt | 19
COc1ccccc1CNCCc1ccccc1 | 9% | i | nt
CC(=O)OC1(C)CCC2C3CCC4CC(=O)CCC4(C)C3CCC21C (stereo not drawn) | -9% | i | nt
O=C(CCn1ccc2cc(S(=O)(=O)N3CCCCCC3)ccc21)N1CCC2(CC1)OCCO2 | 0% | i | nt
CC(=O)c1ccc(NC(=O)c2sc3nc4c(cc3c2N)N2CCC4CC2)cc1 | 2% | i | 41
COc1ccc(Cc2nccc3cc(OC)c(OC)cc23)cc1OC | 11% | i | 119*!
COc1ccc2c(c[n+](C)c3c4cc5c(cc4ccc23)OCO5)c1OC | -18% | 40µM* | 66*
CC(NC(C)c1ccccc1F)C(=O)c1c[nH]c2ccccc12 (stereo not drawn) | -2% | i | nt
COCCNC(=O)Cn1cc(C(=O)c2ccccc2)c2ccccc21 | 3% | i | nt
O=c1oc2ccccc2c(O)c1C(CC(O)c1ccc(-c2ccc(Br)cc2)cc1)c1ccccc1 (stereo not drawn) | nt | nt | 82*
CCN(CC)C(=O)N[C@@H]1C=C2c3cccc4[nH]cc(c34)C[C@@H]2N(C)C1 | nt | nt | 64*
Cc1cccc(-n2nc(C)c3c2NC(=O)CSC3c2ccccc2Cl)c1 (stereo not drawn) | -2% | i | 63*
CCCCC/C=C\C/C=C\C/C=C\C/C=C\CCCC(=O)NCC(=O)O | 7% | 79µM* | ?
Ic1ccc(CN2CCNCC2)cc1 | -1% | i | nt
C#CCN1CCN(Cc2ccc(OC)c(OC)c2)CC1 | -5% | i | nt
Cc1ccccc1-c1nc(CN2C(=O)CN=C(c3ccccc3)c3ccccc32)c(C)o1 | -10% | ? | -20
OCCSCCSCCO | -4% | i | nt
SMILES | UDG counter | AID inhibitor | GPR32 ag
Cc1cccc(-c2nc(CN3C(=O)CN=C(c4ccccc4)c4ccccc43)c(C)o2)c1 | -14% | ? | 63*
Brc1ccc(-c2ccc(CNC3CN4CCC3CC4)o2)cc1 (stereo not drawn) | 6% | i | nt
N#Cc1ccc(Cn2cc(C(=O)C3CC3)c3ccccc32)cc1 | 6% | i | nt
CC(Oc1ccc(Cl)cc1)C(=O)O (stereo not drawn) | 0% | i | nt
N#Cc1cc2c(nc1SCC(=O)Nc1cccc(F)c1)C1CCN2CC1 | 6% | i | 68*
CN(N=O)c1cc(O)ccc1O | -19% | 28µM* | 24
ClC1=C(Cl)[C@]2(Cl)[C@@H]3[C@@H]4C[C@@H]([C@H]5O[C@@H]45)[C@@H]3[C@@]1(Cl)C2(Cl)Cl | nt | nt | 113*
CC(NCc1ccco1)C(O)c1ccccc1 (stereo not drawn) | 4% | i | nt
Cc1c(-c2ccc(Cl)cc2)c(=O)oc2ccc(OC(=O)N(C)C)cc12 | 0% | i | nt
N#Cc1ccc(NC(=O)CCC2CCCCC2)cc1Cl | -9% | i | nt
O=C(O)c1cc(I)cc(I)c1I | 5% | i | nt
CC(C)(C)c1ccc(O)cc1 | nt | nt | 70*
CC[C@@H](CO)NC(=O)[C@@H]1C=C2c3cccc4[nH]cc(c34)C[C@H]2N(C)C1 | 7% | i | 6
CC[C@@H](CO)NC(=O)[C@@H]1C=C2c3cccc4c3c(cn4C)C[C@H]2N(C)C1 | 1% | ? | 0
COc1ccc2c(c1OC)CN1CCc3cc4c(cc3C1C2)OCO4 (stereo not drawn) | nt | nt | 68*
CCC1CCC(NC2CCC(CC)CC2)CC1 (stereo not drawn) | -13% | i | nt
CN1C[C@H](CNC(=O)OCc2ccccc2)C[C@@H]2c3cccc4c3c(cn4C)C[C@H]21 | -4% | i | 80*!

From PubChem BioAssay
